Results filed as inconclusive are left out. Activity calls are given as the source filed them. The call rests on the fitted dose curve; in most records, active means well fitted activation curve with a large enough effect; inconclusive means small, poorly fitted or top-dose-only effect; inactive means no such curve, though single readings can be large or run the other way.

Chain of Arylsulfatase A (Homo sapiens) (P15289 whole entry, looked up): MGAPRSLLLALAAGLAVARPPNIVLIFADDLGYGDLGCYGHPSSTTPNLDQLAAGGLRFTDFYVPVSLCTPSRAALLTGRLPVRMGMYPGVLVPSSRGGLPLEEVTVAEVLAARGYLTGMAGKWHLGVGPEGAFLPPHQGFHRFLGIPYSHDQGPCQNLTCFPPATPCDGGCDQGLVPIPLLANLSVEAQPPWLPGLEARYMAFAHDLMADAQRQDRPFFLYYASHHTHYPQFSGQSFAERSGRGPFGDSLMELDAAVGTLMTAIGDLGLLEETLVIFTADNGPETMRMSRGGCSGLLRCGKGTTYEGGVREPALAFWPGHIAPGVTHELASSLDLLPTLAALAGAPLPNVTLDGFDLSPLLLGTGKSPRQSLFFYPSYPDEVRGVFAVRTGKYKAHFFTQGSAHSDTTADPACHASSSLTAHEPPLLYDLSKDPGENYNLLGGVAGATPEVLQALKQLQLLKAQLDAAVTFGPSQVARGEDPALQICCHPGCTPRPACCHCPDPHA

The assay addresses Arylsulfatase A (Homo sapiens) (UniProt P15289). The experiment in a line: qHTS screen for enhancers of Arylsulfatase A (ASA1): LOPAC Validation Assay (AID 720538). As to conditions: ASA enzyme activity, LOPAC qHTS enhancer assay; series mostly up to 57.5 µM. The source says:
Lysosomal storage diseases (LSDs) are caused by genetic mutations in genes encoding proteins important for normal lysosomal function. In affected patients, symptoms are usually not manifested unless the mutations result in more than 90% reduction of enzymatic activity of a specific lysosomal enzyme. […] Small molecules could function as enzyme enhancement agents by binding to and stabilizing mutant misfolded proteins in the endoplasmic reticulum (ER), allowing them to evade the ER associated degradation (ERAD), and eventually reach the lysosome. Moreover, small molecules is hypothesized to be able to enhance the residual activity of deficient lysosomal enzyme by either interacting directly with the mutant enzyme or indirectly by acting in different cellular pathways; resulting to increased levels of the mutant and partially functional protein in the lysosomal compartment.
A cell based assay in 1536 well plate format was developed to evaluate activity of the lysosomal sulfatase ASA1 enzyme. ASA1 is deficient in metachromatic leukodystrophy (MLD), an LSD characterized by progressive neurodegeneration for which specific treatment is not available. Compounds that are active may therefore have some therapeutic application for this disease. This assay was used to validate the ASA1 qHTS using the Sigma LOPAC library. In this assay increase in signal = enhanced ASA1 activity. Activation is the desired outcome for this assay.
NIH Chemical Genomics Center [NCGC]
NIH Molecular Libraries Probe Centers Network [MLPCN]
Assay Submitter (PI): Gustavo Maegawa, Johns Hopkins University School of Medicine
[2] Gieselmann V, et al. Acta Paediatr Suppl. 2008; 97: 15-21
Four microliter (~8,000 cells/well) of SV40-transformed skin fibroblasts from an MLD patient (ASA-I179S) were seeded into a 1,536 solid white plate. Cells were left to adhere for 6 hrs, followed by addition of 23 nL of compounds. Cells were incubated with compounds for 48h at 37 degree C and 5% CO2. Four microliter of 1 mM pNCS substrate/lysis buffer (0.5mM pNCS final concentration) was added and incubated for 14h at room temperature. To stop the reaction, […] of 5 N of NaOH (1N NaOH final concentration) was then added and fluorescence was measured using the ViewLux plate reader (Ex=525 nm; Em=598 nm).
A general note: qHTS replaces the single test concentration by a dilution series.
With `NC(N)=NCCCCN=C(N)N`, the outcome was inactive. To `N[C@@H](Cn1ccc(=O)c(O)c1)C(=O)O` belongs “inactive”. `Cn1cnc2c(NCc3ccccc3)nc(NCCO)nc21`: the result was inactive.

Turning to `O=C1NC(c2cccc([N+](=O)[O-])c2)=CCN1c1ccccc1O`, the outcome was inactive. To `CC(C)N(CCC(=O)c1ccc2ccccc2c1)Cc1ccccc1` belongs “inactive”; to `C[N+](C)(C)CCO`, “inactive”. Next, `Clc1ccc2c(c1)N=C(N1CCNCC1)c1ccccc1N2`: “inactive”; `COc1ccccc1N1CCN(CCN2C(=O)CC3(CCCC3)CC2=O)CC1`: “inactive”. Regarding `Nc1ncnc2n[nH]c(Nc3ccc(F)cc3)c12`, the result was inactive. Next, `CN(C)c1cc2c(Nc3ccc4c(cnn4Cc4ccccc4)c3)ncnc2cn1`: “inactive”. Next, `O=C1NC(=O)/C(=C/c2ccc3c(c2)OC(F)(F)O3)S1`: “inactive”; `COC(=O)C1=CO[C@@H](O)[C@@H]2C(CO)=CC[C@H]12`: “inactive”. To `O=[N+]([O-])c1ccc(-c2nc(-c3ccc(F)cc3)c(-c3ccncc3)[nH]2)cc1` belongs “inactive”. On to `CCN(CC)CCNC(=O)c1ccc(NS(C)(=O)=O)cc1`, for which the result was inactive.

On to `Cc1nn(-c2ccccc2)c(C)c1/C=N/N1CCN(Cc2ccccc2)CC1`, for which the result was inactive.

The values are drawn from PubChem BioAssay (NCATS).
